# Laboratory results taken from PubChem BioAssay AID2073 (Sanford-Burnham Center for Chemical Genomics, 2009).
# Out of some 290,000 compounds screened, about 570 (0.2%) were called active. Roughly 1% stayed inconclusive and do not appear here. Rule as the data show it: active = inhibition mostly above about 51% (no sharp cut-off); inconclusive = no clear call, values can overlap the other calls; inactive = mostly below about 53%. The full list was thinned out, with actives kept by preference.
# Biological target: Voltage-dependent N-type calcium channel subunit alpha-1B (Homo sapiens) (UniProt Q00975)
# Sequence (Q00975 whole entry, looked up): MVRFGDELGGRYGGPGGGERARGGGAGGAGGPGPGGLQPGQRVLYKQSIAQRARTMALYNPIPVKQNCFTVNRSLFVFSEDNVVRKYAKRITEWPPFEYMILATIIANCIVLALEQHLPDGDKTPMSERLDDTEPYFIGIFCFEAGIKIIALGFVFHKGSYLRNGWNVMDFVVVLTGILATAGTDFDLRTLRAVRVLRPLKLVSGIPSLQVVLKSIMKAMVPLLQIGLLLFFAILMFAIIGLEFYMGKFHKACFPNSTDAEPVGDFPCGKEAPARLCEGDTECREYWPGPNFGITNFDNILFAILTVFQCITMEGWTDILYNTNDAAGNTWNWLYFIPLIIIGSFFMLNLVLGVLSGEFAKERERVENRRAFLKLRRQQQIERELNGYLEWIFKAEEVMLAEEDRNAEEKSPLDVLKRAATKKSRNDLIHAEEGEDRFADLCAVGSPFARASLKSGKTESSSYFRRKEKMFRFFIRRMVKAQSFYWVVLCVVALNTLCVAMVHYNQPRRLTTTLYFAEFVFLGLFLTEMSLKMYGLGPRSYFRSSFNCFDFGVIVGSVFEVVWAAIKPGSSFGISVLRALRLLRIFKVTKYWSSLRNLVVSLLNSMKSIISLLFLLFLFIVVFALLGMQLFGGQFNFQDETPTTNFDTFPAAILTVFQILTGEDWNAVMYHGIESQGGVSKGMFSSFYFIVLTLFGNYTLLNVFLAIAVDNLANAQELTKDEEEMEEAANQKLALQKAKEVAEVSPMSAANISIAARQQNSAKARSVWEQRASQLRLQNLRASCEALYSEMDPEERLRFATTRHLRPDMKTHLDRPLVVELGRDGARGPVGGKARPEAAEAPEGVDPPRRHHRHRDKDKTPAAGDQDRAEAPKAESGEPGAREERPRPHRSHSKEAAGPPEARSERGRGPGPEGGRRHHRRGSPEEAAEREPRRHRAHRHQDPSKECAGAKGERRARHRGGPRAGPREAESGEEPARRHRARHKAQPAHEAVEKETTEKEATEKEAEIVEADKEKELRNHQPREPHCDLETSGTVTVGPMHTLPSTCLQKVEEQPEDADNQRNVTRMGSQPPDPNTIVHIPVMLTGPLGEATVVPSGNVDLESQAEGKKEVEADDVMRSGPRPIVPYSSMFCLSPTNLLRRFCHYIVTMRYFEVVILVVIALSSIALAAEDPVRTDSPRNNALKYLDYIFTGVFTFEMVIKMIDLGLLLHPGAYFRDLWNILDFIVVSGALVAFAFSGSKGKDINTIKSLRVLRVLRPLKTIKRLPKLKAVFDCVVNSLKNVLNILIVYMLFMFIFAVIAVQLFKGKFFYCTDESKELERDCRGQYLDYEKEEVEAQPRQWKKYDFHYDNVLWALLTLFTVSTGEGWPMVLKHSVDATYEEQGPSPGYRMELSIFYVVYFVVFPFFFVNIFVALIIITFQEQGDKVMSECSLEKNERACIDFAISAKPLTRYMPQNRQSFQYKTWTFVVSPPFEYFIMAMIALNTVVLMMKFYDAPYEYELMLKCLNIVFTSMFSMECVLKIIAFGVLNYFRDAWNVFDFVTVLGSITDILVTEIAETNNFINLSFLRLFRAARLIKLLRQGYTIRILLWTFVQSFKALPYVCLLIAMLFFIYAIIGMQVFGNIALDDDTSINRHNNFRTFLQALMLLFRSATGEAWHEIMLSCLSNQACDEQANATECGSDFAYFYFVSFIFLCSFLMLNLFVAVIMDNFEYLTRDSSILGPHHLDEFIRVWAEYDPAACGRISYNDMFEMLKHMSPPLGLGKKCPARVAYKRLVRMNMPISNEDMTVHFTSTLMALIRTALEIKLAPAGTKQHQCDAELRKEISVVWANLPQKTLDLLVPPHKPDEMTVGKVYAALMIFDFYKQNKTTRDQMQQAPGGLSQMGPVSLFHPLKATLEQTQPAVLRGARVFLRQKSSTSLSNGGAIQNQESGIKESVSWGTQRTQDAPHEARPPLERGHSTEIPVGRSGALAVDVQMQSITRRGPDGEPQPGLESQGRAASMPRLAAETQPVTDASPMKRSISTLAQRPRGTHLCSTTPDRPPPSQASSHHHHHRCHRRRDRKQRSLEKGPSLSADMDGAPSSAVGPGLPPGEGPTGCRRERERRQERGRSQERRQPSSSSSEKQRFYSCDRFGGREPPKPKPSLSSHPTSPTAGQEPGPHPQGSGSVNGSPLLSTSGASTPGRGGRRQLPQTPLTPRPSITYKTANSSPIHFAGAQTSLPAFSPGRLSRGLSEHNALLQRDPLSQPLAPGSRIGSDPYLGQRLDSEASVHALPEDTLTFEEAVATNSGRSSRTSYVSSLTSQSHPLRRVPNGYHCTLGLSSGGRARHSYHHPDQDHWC
# Assay: inhibitors of Mint1-CaV2.2 protein interaction, biochemical, HTRF (AID 2073)
# Details: at 20 µM, stronger effect = higher value
# [1] = measured here: average of repeat tests
SMILES,inhibition,inhibition [1] [%]
O=C(CC1C(=O)NCCN1Cc1cccc(F)c1)NCCCOc1cccnc1 (stereo not drawn),0.9% (inactive),
CCC(C)(C)n1nnnc1C(c1cc2ccc(OC)cc2[nH]c1=O)N1CCc2ccccc21 (stereo not drawn),19.3% (inactive),
CC1=CC(=O)c2ccccc2C1=O,-11.2% (inactive),
O=S1(=O)CCC(n2nccc2-c2ccccc2)C1 (stereo not drawn),-2.9% (inactive),
CCc1cccc(C)c1NC(=O)CSc1nc2ccc(N3C(=O)c4ccccc4C3=O)cc2s1,17.8% (inactive),
Cc1cc(-c2csc(NC(=O)c3ccc(C#N)cc3)n2)c(C)n1Cc1ccco1,74% (active),
C=CCNC(=O)/C(C#N)=C/c1cn(-c2ccccc2)nc1-c1ccc(OC)c([N+](=O)[O-])c1,25.3% (inactive),
CCOC(=O)c1cc2c(=O)n3ccccc3nc2n(Cc2ccco2)c1=NC(=O)c1ccc(OC)cc1OC,66.1% (active),
Cc1c(C#N)c(O)[nH]c(=O)c1N=Nc1ccc(S(N)(=O)=O)cc1,1.4% (inactive),
CC(=O)c1ccc(N2CCN(C(=O)c3ccc(Cl)c(NC4=NC5CS(=O)(=O)CC5S4)c3)CC2)cc1 (stereo not drawn),3.4% (inactive),
Nc1c(C(=O)Nc2ccccc2)sc2nc3c(c(-c4ccco4)c12)CCCC3,2.1% (inactive),
O=C(CC1NCCNC1=O)Nc1cccc([N+](=O)[O-])c1 (stereo not drawn),-6.8% (inactive),
CCCOC(=O)/C(=C\C=C\c1ccccc1)NC(=O)c1ccccc1,-6.3% (inactive),
O=C(c1csc2c1CCCC2)N1CCN(c2ccccc2)CC1,-0.9% (inactive),
N#C/C(=C/c1ccc(N2CCOCC2)o1)c1ccc(Br)cc1,39.6% (inactive),
CC(=O)Nc1ccc(S(=O)(=O)N2CCOCC2)cc1,11.4% (inactive),
COc1ccccc1C(=O)OCC(=O)NC1CCCC1,16.7% (inactive),
Cc1cc(C)nc(Nc2ncc(O)n2-c2ccc(C)c(Cl)c2)n1,6% (inactive),
COc1ccc(-c2nnc(SCC(=O)NC(=O)NCc3ccco3)o2)cc1,-1.1% (inactive),
COc1ccccc1N(CC(=O)N(CC(C)C)CC(C)C)S(=O)(=O)c1cccs1,-4.4% (inactive),
CC(C)Cn1c(N)c(C(=O)COC(=O)c2cc(-c3ccco3)nc3ccccc23)c(=O)n(C)c1=O,19.7% (inactive),
O=[N+]([O-])c1ccc(/C=N\NS(=O)(=O)c2ccc(F)cc2)o1,-7% (inactive),
O=P(c1ccccc1)(c1ccccc1)C(O)c1ccco1 (stereo not drawn),-0.2% (inactive),
O=C(NCc1cccnc1)NC(=O)c1ccc(Cl)cc1,-3% (inactive),

SMILES,inhibition,inhibition [1] [%]
O=C(Nc1ccc(C2=NCCN2)cc1)c1ccc(Cl)c(C(=O)Nc2ccc(C3=NCCN3)cc2)c1,36.8% (inactive),
COc1cc(OC)c(C2CC(=O)N3CN(c4ccc(C)cc4)CSC3=C2C#N)cc1OC (stereo not drawn),65.7% (inactive),14.9
CCN(CC)c1ccc(/C=N/NC(=O)c2c(Cl)c(C)nn2C)cc1,10.2% (inactive),
CCCCc1c(C)c(C#N)c2[nH]c3ccccc3n2c1=O,16.9% (inactive),
O=c1[nH]c(SCc2n[nH]c(=S)n2-c2ccccc2)nc2sc3c(c12)CCC3,17.3% (inactive),
Cc1ccc(/C(C#N)=C\c2ccc(N3CCOCC3)o2)cc1,43.4% (inactive),
O=c1oc2c(O)c(O)cc3c(=O)oc4c(O)c(O)cc1c4c23,9.6% (inactive),
Cc1oc(-c2ccccc2Cl)nc1CS(=O)CC(=O)NCc1ccco1 (stereo not drawn),19.1% (inactive),
CCc1ccc2nc(N(CCCN(C)C)C(=O)c3ccc(S(=O)(=O)N4CCCC4)cc3)sc2c1,-0.7% (inactive),
CCC(C)(C)n1nnnc1C(c1ccc(Cl)cc1)N1CCN(C)CC1 (stereo not drawn),-3.8% (inactive),
CN1C(=O)CSC1=Nc1ccc(Br)cc1,-4.4% (inactive),
N#Cc1ccsc1NC(=O)CSc1nnnn1-c1ccc(O)cc1,50.6% (active),
O=[N+]([O-])c1ccc(N/N=C/c2sc(N3CCOCC3)nc2-c2ccccc2)c(S(=O)(=O)Nc2ccc(Cl)cc2)c1,67.1% (active),
CN(C)CCNc1c(N)c(=O)oc2ccccc12,-16.1% (inactive),
CCCOc1ccc(-c2cc(C(F)(F)F)c(C#N)c(SCC(=O)O)n2)cc1,35.3% (inactive),
CN(C(=O)CC1C(=O)NCCN1Cc1ccccc1F)C1CCOCC1 (stereo not drawn),16.3% (inactive),
COc1ccc(NC(=O)c2cc3c(CO)cnc(C)c3oc2=Nc2cccc(C)c2)c(OC)c1,10.6% (inactive),
Cc1ccc(-n2cccc2/C=C2/C(=N)N3C(=NC2=O)SN=C3S(C)(=O)=O)cc1Cl,29.3% (inactive),
COc1ccc(-n2nc(C(=O)NCC(=O)NCCCN3CC(C)CC(C)C3)c3ccccc3c2=O)cc1 (stereo not drawn),3.3% (inactive),
Cc1cc(C(=O)OCC(=O)Nc2cc(S(=O)(=O)N(C)C)ccc2C)c2ccccc2n1,-2.8% (inactive),
COC(=O)/C=C1/SC(=Nc2ccc(C)cc2C)NC1=O,0.9% (inactive),
CC(=O)Nc1cc2c3c(c1)CCN3C(=O)CC2,0.4% (inactive),
O=[N+]([O-])c1cccc(CSc2nnc3ccccn23)c1,13.5% (inactive),
CC1=NN(C(N)=S)C(=O)C1N=Nc1c(Cl)cc([N+](=O)[O-])cc1Cl (stereo not drawn),-6.1% (inactive),

SMILES,inhibition,inhibition [1] [%]
O=C(N/N=C/c1ccc([N+](=O)[O-])cc1)c1cc(C2CC2)[nH]n1,-0.6% (inactive),
NC(=O)c1sc(=S)n2c1[nH]c(=O)c1sccc12,51.8% (active),
O=S(=O)(Nc1ccncc1)c1cc(Cl)c(Cl)cc1Cl,12.2% (inactive),
CCc1ccccc1N1CSC2=C(C#N)C(c3ccccc3F)CC(=O)N2C1 (stereo not drawn),84.5% (active),
COc1cc2c(cc1NC(=O)C(C)N1CCN(S(=O)(=O)c3ccc(C)c(C)c3)CC1)oc1ccccc12 (stereo not drawn),12.7% (inactive),
O=C(Cn1c(=O)sc2ccccc21)Nc1ccc(S(=O)(=O)N2CCCCC2)cc1,18% (inactive),
COc1cc(OC)c(NC(=O)c2ccc3c(SCC(=O)O)c4c(nc3c2)CCCC4)cc1Cl,44.9% (inactive),
COc1ccc(N=c2ssnc2Cl)cc1,27.4% (inactive),
O=S(=O)(c1ccc(F)cc1)N1CCN(c2ccc(-c3ccccc3)nn2)CC1,41.9% (inactive),
Cc1nn(CC(=O)NCC2CCCO2)c(C)c1[N+](=O)[O-] (stereo not drawn),5.2% (inactive),
Nc1c(C(=O)N/N=C/c2cccnc2)oc2nc(-c3ccco3)cc(-c3ccco3)c12,44.8% (inactive),
COc1ccc2c(Cl)c(C(=O)N/N=C3\CCCC(=O)C3)sc2c1,50.9% (active),
O=C(Nc1cccc(Cl)c1)Nc1ccccc1C(=O)NCc1ccco1,3.4% (inactive),
CCOC(=O)C1CCN(C(=O)Nc2ccc3nc(-c4ccco4)c(-c4ccco4)nc3c2)CC1,83.1% (active),
Cc1cc(C)c2nc(NC(=O)c3cccc(S(=O)(=O)N4CCc5ccccc54)c3)sc2c1,6.3% (inactive),
C[C@H]1c2cccc(O)c2C(O)=C2C(=O)[C@]3(O)C(O)=C(C(N)=O)C(=O)[C@@H](N(C)C)[C@@H]3[C@@H](O)[C@@H]21,13.4% (inactive),
CCCCOc1ccc(-c2cc(C(F)(F)F)c(C#N)c(SCC(=O)O)n2)cc1,60.7% (active),
CC(=O)c1cccc(Nc2nc(-c3ccccc3)cs2)c1,0.5% (inactive),
Cc1ccc(NC(=S)Nc2cccc3cnccc23)cc1,21.8% (inactive),
O=C(O)C1Nc2c(C(F)(F)F)ccc(Cl)c2C2C=CCC12 (stereo not drawn),7.3% (inactive),
COc1ccc(CCN(C(=S)Nc2ccccc2)C2CC(=O)N(c3ccccc3)C2=O)cc1 (stereo not drawn),6.3% (inactive),
COC(=O)c1sccc1NC(=O)c1ccc(C)o1,19.2% (inactive),
O=C(Nc1ccc2oc(-c3ccccc3Cl)nc2c1)c1ncn[nH]1,28.3% (inactive),
O=C(Nc1ccc(C2=NCCN2)cc1)c1ccc(C(=O)Nc2ccc(C3=NCCN3)cc2)c(Cl)c1,51.6% (active),

SMILES,inhibition,inhibition [1] [%]
COc1ccccc1CN(C)C(=O)c1cnc(C)cn1,5.7% (inactive),
O=C([C@@H]1Cc2ccccc2CN1)N1CCN(Cc2ccccc2)CC1,8.9% (inactive),
COc1ccc(S(=O)(=O)N2c3ccccc3OCC2C(C)(C)C)cc1 (stereo not drawn),50.4% (active),
O=C(COC(=O)/C=C/c1ccc(F)cc1)NCc1ccco1,8.8% (inactive),
CC(=O)Oc1ccc2c(=O)c(/C=N/c3cc(=O)[nH]c(=S)[nH]3)coc2c1,23.2% (inactive),
O=C(NCCc1c[nH]c2ccccc12)C(F)(F)C(F)F,-6.3% (inactive),
C/C(=N\NC(N)=S)C1(C)CCCCC1,1.7% (inactive),
N#CC1=C2SCN(c3ccccc3)CN2C(=O)CC1c1cccs1 (stereo not drawn),74% (inactive),42.2
Cc1nc2ccc(NC(=O)N3CCCCC3)cc2nc1C,40.3% (inactive),
CCOc1ccc2nc(Nc3nc4ccc(NC(C)=O)cc4s3)sc2c1,55% (active),
Cn1nc(C(F)(F)F)c(-c2ccc(Br)cc2)c1NC(=O)c1nccnc1C(=O)O,0.4% (inactive),
CCCCCCC(=O)N(O)C1CC(=O)N(c2ccccc2)C1=O (stereo not drawn),65.6% (active),
COc1ccccc1CNC(=O)/C=C/c1ccc(Br)o1,79.5% (active),
COc1cccc(CC(Cc2nc3ccccc3[nH]2)c2nc3ccccc3[nH]2)c1 (stereo not drawn),4.4% (inactive),
O=C(O)c1cccnc1-c1ncccc1C(=O)O,-7.6% (inactive),
Cc1cc(=O)cc(C)n1-c1ccc(Cl)cc1,7.3% (inactive),
O=c1cc2c(=O)oc3cc(O)c(O)oc3c2c(O)c1O,70% (active),
COc1ccccc1NC(=O)c1c(NC(=O)CCC(=O)O)sc2c1CCCCC2,25% (inactive),
O=c1[nH]c2ccccc2c2nc3ccccn3c12,23.2% (inactive),
CCCc1cc(=O)[nH]c(SCC(=O)N2CCC(C)CC2)n1,12% (inactive),
O=C1c2ccccc2C(=O)N1c1cccc(-c2nc3ccccc3o2)c1,19.2% (inactive),
CC(C)(C)NC(=O)CSC(=Nc1cccc(F)c1)NC#N,-25.9% (inactive),
CN(C)c1nc(=NCc2ccco2)ss1,67.8% (active),
Cc1cc(-c2ccc(S(=O)(=O)N(C)Cc3ccccc3)cc2)on1,9% (inactive),
